Experimental data: PubChem BioAssay (NCI)
This is part of a sample that, as a whole, favours compounds with a hit. Of some 83,000 tested, about 20% had one in any assay.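 Testing used 96-well plates and a 48-hour single-concentration exposure. Example: -40 means 40% of the starting cells died.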 The source made the active and inactive calls. Rule for the calls: active = growth percent below 10; inactive = the rest.

Key:
Assay in all cases: NCI-60 one-dose screen, 48 h (100 = growth as untreated, 0 = no growth, -100 = all killed)
Details in all cases: 10 µM unless noted
[1] = test system: T-47D breast
[2] = test system: BT-549 breast
[3] = test system: MDA-MB-435 melanoma
[4] = test system: SW-620 colon
[5] = test system: MCF7 breast
[6] = test system: HCT-116 colon
[7] = test system: HCC-2998 colon
[8] = test system: KM12 colon

Measured: growth

COC(=O)c1sc(-c2ccc(C)cc2)cc1O
inactive: [1] 102% | [2] 107% | [3] 91.9% | [4] 103% | [5] 96.4% | [6] 96.6% | [7] 94.7% | [8] 95.8%

O=C1/C(=C/c2cccc([N+](=O)[O-])c2)COc2ccc(O)c(O)c21
active: [1] -16.8% | [2] -3.03% | [3] -33.4% | [4] -31.4% | [5] 1.76% | [6] -74.8% | [7] -85.2% | [8] -45.7%

Clc1nc(N2CCC[N+]3(CC2)CC[N+]2(CCCNCC2)CC3)nc(N2CCC[N+]3(CC2)CC[N+]2(CCCNCC2)CC3)n1 (configuration not stated)
inactive: [1] 95% | [2] 95.1% | [3] 90% | [4] 98.2% | [5] 91.3% | [6] 87% | [7] 97.9% | [8] 94.4%

CCCc1cc(CCC)n2nc(N)nc2n1
inactive: [1] 110% | [2] 92.9% | [3] 110% | [4] 109% | [5] 95.6% | [6] 103% | [7] 98.1% | [8] 108%

O=C(Nc1ncc(Cc2cc(C(F)(F)F)ccc2Cl)s1)C(=S)N1CCOCC1
inactive: [1] 73.9% | [2] 99% | [3] 85.9% | [4] 93.2% | [5] 82% | [6] 81.8% | [7] 101% | [8] 97.7%

O=c1n(C2OC(CO)C(O)C2O)ccc2nccn12 (configuration not stated)
inactive: [1] 118% | [2] 121% | [3] 102% | [4] 94.4% | [5] 94.1% | [6] 112% | [7] 110% | [8] 103%

C=C(C)[C@@H]1CC[C@]2(C#N)CC[C@]3(C)[C@H](CC[C@@H]4[C@@]5(C)CCCNC(C)(C)[C@@H]5CC[C@]43C)[C@@H]12
inactive: [1] 78.8% | [2] 96.1% | [3] 44.2% | [5] 20% | [6] 41.6% | [8] 41%
active: [4] 2.83% | [7] -40.2%

COc1ccc(C2=NN3C(C2)c2cc(Br)ccc2OC3c2ccncc2)cc1 (configuration not stated)
inactive: [1] 69.1% | [2] 76.6% | [3] 92.4% | [4] 90.7% | [5] 70.7% | [6] 76.8% | [7] 105% | [8] 73%

COc1cc(/C=C2\CN(S(=O)(=O)c3ccc(C)cc3)C/C(=C\c3cc(CN4CCCC4)c(O)c(OC)c3)C2=O)cc(CN2CCCC2)c1O
active: [3] -76.8% | [4] -68.1% | [5] -25.5% | [6] -91.7% | [7] -89.5% | [8] -63.9%
inactive: [1] 40% | [2] 12.7%

COc1ccc(-c2cc(-c3ccc(N(C)C)cc3)nc(NC(=O)c3cccnc3)n2)cc1
inactive: [1] 85.6% | [2] 119% | [3] 103% | [4] 101% | [5] 81.9% | [6] 102% | [7] 120% | [8] 98.3%

COc1cc2c(c(OC)c1OC)CCC(c1cccc(C(=O)Nc3ccccc3Br)c1)O2 (configuration not stated)
inactive: [1] 68.6% | [2] 69.6% | [3] 94% | [4] 99.6% | [5] 91.8% | [6] 74.7% | [7] 90% | [8] 101%

COc1ccc(N2C(=O)/C(=C/C(Cl)=C/c3ccc([N+](=O)[O-])cc3)SC2=S)cc1
inactive: [5] 10.4%
active: [1] -14.9% | [2] -4.68% | [3] -14.4% | [4] -13.7% | [6] -60.4% | [7] -20.2% | [8] -61.5%

CCCCC#Cc1c(I)n(C2OC(CO[Si](C)(C)C(C)(C)C)C3OC(C)(C)OC32)c(=O)[nH]c1=O (configuration not stated)
active: [7] -19.8%
inactive: [1] 12.3% | [2] 99.2% | [3] 82.9% | [4] 47.6% | [5] 62.4% | [6] 50.2% | [8] 109%

CCN1C(=O)N(CC)C2C1NN=c1s/c(=C\c3ccc([N+](=O)[O-])cc3)c(=O)n12 (configuration not stated)
inactive: [1] 23.9% | [2] 32.7% | [4] 19.8% | [7] 11.4% | [8] 19.6%
active: [3] -23.4% | [5] 7.6% | [6] 7.31%

CCOc1ccc(-c2cc(C3(S(=O)(=O)c4ccc(C)cc4)CC=CC3)on2)cc1
inactive: [1] 64.4% | [2] 94.8% | [3] 95.1% | [4] 89.4% | [5] 95.9% | [6] 82.3% | [7] 97.1% | [8] 94.4%

COC(=O)[C@@H](Cc1c[nH]c2ccccc12)NC(=O)[C@H](Cc1ccccc1)NCc1ccncc1
inactive: [1] 93.2% | [2] 96.5% | [3] 113% | [4] 104% | [5] 110% | [6] 87.4% | [7] 112% | [8] 96.5%

CO[C@H]1CC(c2ccc[nH]2)=N[C@]12O[C@@H](C)C[C@@H]1CCCCCCCc3ccc([nH]3)[C@H]12
inactive: [1] 11.8% | [2] 33.7% | [3] 15.2% | [4] 21.5% | [5] 16.5% | [7] 22.1% | [8] 18.3%
active: [6] 8.1%

Cc1c(N2CCCCC2)[nH]c2ccccc12
inactive: [1] 110% | [2] 121% | [3] 103% | [4] 100% | [5] 111% | [6] 105% | [7] 113% | [8] 113%

CC(=O)c1ccc(Nc2nccc(-c3ccc(Cl)cc3)n2)cc1
inactive: [1] 80.2% | [2] 100% | [3] 104% | [4] 92.6% | [5] 76.8% | [6] 62.9% | [7] 114% | [8] 94.7%

CCN1CCN(c2nc(NNC(=O)c3ccc(OC)cc3)nc(N3CCN(C(c4ccccc4)c4ccccc4)CC3)n2)CC1
inactive: [1] 43.4% | [2] 81.1% | [3] 18.3% | [4] 32.4% | [5] 15.9% | [6] 20.8% | [7] 21.3% | [8] 36.9%

O=C1C(Nc2ccc(Br)cc2)=C(I)C(=O)c2ncccc21
active: [1] -41.3% | [3] -79% | [4] -24.6% | [5] -35.4% | [6] -36.2%
inactive: [2] 63.9% | [7] 87.3% | [8] 49.9%

COc1cccc(-c2cc(-c3ccc(Nc4nc(Nc5ccc(Cl)cc5)nc(Nc5ccc(Cl)cc5)n4)cc3)nc(N)c2C#N)c1
active: [1] -30.3% | [2] -30.1% | [3] -5.12% | [4] -39.7% | [6] 6.35% | [7] -29.9%
inactive: [5] 28.5% | [8] 46.7%

Cc1ccccc1NC(=O)Cn1cc(CN2CCN(c3ccnc4cc(Cl)ccc34)CC2)nn1
inactive: [1] 92.4% | [2] 93.4% | [3] 99.4% | [4] 94.2% | [5] 93.9% | [6] 100% | [7] 93.3% | [8] 91.5%

CN(C)CCOc1nc2c3cc([N+](=O)[O-])ccc3nn2c2ccccc12
inactive: [1] 46.5% | [2] 69.6% | [3] 82.4% | [4] 20.4% | [5] 16.7% | [6] 16.7% | [7] 54.6% | [8] 41.9%

Cc1cc2c(c(C)n1)CN(C(=O)Nc1nc(-c3cncs3)ccc1N)C2
inactive: [1] 90.5% | [2] 105% | [3] 102% | [4] 107% | [5] 89.3% | [6] 92.3% | [7] 107% | [8] 95.8%

CCCCCC(C)(O)C(C(=O)O)c1ccccc1 (configuration not stated)
inactive: [1] 106% | [2] 101% | [3] 107% | [4] 102% | [5] 98.1% | [6] 99.2% | [7] 108% | [8] 104%

O=C1Nc2ccccc2/C1=C/c1cccn1CCCCCCn1c2ccccc2c(=O)c2ccccc21
inactive: [2] 63.5% | [3] 96.7% | [4] 102% | [6] 70.4% | [7] 42.8% | [8] 12.8%
active: [1] -3% | [5] 1.03%

c1ccc2c(-c3cnn4cc(-c5ccc(N6CCNCC6)cc5)cnc34)ccnc2c1
active: [1] -45.9% | [2] -80.9% | [3] -99.4% | [4] -52.3% | [5] -64.1% | [6] -98.4% | [7] -63.8% | [8] -72.7%

O=C(Nc1cccc2c1C(=O)c1cccc(NC(=O)c3ccc(C(=O)Nc4cccc5c4C(=O)c4cccc(NC(=O)c6ccccc6)c4C5=O)cc3)c1C2=O)c1ccccc1
inactive: [1] 101% | [2] 72.4% | [3] 112% | [4] 99.9% | [5] 104% | [6] 104% | [7] 101% | [8] 102%
